Hit rate of the full screen: of about 310,000 compounds, about 14,000 (4.5%) showed an effect of 50% or more. Effects have a minus sign here. The sample holds strong results, similar compounds and a random draw of the others, so the mix is not that of the screen.
target: human ether-à-go-go-related gene (hERG) potassium channel (human, UniProt Q12809); assay: primary screen, population patch clamp on CHO cells stably expressing hERG; higher = less effect of the substance
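Further: peak tail current of the secondary pulse compared with the same well before compound.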

Chain of human ether-à-go-go-related gene (hERG) potassium channel (Q12809 whole entry, looked up): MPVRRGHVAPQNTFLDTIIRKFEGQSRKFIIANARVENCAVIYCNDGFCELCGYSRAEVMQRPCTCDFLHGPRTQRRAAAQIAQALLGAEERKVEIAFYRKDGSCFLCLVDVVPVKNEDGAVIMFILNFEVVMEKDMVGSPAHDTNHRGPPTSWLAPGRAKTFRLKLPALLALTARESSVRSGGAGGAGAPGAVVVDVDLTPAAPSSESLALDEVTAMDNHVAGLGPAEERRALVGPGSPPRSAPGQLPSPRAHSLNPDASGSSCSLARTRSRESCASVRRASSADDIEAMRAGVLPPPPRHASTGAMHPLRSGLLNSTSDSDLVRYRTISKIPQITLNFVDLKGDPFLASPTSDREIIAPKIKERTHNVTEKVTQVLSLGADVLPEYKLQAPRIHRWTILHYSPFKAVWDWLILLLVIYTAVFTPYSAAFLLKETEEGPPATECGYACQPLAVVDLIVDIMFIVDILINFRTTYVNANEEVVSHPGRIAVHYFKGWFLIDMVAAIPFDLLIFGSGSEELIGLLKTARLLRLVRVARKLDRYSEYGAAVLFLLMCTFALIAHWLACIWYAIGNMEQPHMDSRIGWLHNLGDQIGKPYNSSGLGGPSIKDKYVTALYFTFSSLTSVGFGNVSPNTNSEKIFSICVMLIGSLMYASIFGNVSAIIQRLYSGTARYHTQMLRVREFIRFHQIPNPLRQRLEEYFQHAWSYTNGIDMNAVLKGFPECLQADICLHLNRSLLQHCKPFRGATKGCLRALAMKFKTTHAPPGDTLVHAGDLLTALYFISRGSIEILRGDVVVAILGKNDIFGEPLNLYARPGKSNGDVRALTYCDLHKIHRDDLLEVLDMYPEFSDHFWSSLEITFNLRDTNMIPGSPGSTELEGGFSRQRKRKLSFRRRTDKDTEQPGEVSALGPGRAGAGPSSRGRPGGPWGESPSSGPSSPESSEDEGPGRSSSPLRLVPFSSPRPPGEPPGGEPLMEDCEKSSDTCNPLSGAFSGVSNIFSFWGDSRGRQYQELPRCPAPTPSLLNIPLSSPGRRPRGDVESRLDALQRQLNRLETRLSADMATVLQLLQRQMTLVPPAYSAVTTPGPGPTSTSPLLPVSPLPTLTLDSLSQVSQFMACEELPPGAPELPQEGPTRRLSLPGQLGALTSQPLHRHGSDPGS

SMILES | hERG current change (%, negative = inhibition) at 10uM [%]
OCCC1CN(CCCc2ccccc2)CCN1Cc1ccccc1 (stereo not shown) | -64
CC1CCCCC1NC(=O)CSc1ccc([N+](=O)[O-])cc1 (stereo not shown) | -52.6
O=C(Cc1ccccc1)NCCSCc1ccc(Cl)cc1 | -9.5
COc1ccc(C(=O)Nc2cccc(-c3nnc(-c4ccco4)o3)c2)cc1 | -37.4
COC(=O)c1ccc(/C=C(/NC(=O)c2ccccc2)C(=O)N2CCOCC2)cc1 | -9.15
COc1ccccc1CN1CC(=O)N2CSC[C@H]2C1=O | 10.3
CCOC(=O)Cc1csc(NC(=O)CSc2nnc(Cc3csc(N)n3)n2C)n1 | -1.19
c1coc(-c2nc3ccccc3nc2-c2ccco2)c1 | -4.79
CC(Sc1ccccc1)C(=O)NCC(c1ccco1)N1CCCCC1 (stereo not shown) | -9.36
Cc1csc(NC(=O)CS(=O)(=O)c2ccccc2)n1 | -18.1
COc1ccc(-c2cc(C(F)(F)F)nc(N3CCCCCC3)n2)cc1 | 2.13
Cc1ccc(C2CN(c3ccccc3)CC2C(=O)c2ccc(F)cc2)cc1 (stereo not shown) | -17
Cc1ccccc1NC(=O)c1ccc(N/N=C/c2ccccc2O)c([N+](=O)[O-])c1 | 9.72
CCCCN(C(=S)Nc1cccc(SC)c1)C1CCN(C(C)=O)CC1 | -28.9
N#C/C(=N\Nc1ccc([N+](=O)[O-])cc1)C(=N)N1CCOCC1 | -54.2
CCN1CCN(c2ccc(S(=O)(=O)N3CCOCC3)cc2NC(=O)c2ccccc2OC(F)F)CC1 | -42.5
CN1C(C(=O)NCc2cccc(C(F)(F)F)c2)CC2Cn3c(nc4ccccc43)C21 (stereo not shown) | -47.4
Cn1c(=O)c2c(SCC(=O)NCc3ccco3)nc(-c3ccccc3Cl)nc2n(C)c1=O | -1.4
COC(=O)c1sccc1-n1cccc1C(=O)N1CCOCC1 | -44.5
C=CCn1c(CCNC(=O)c2cccs2)nnc1SCC(=O)Nc1cccc(C(C)=O)c1 | 7.23
Cl.OCCNc1nc(Nc2ccccc2)nc2ccccc12 | -35
Cc1ccc(C(=O)NCCSC2CCCCC2)cc1S(=O)(=O)Nc1ccccc1 | -2.9

SMILES | hERG current change (%, negative = inhibition) at 10uM [%]
C#CCNC(=O)C1CCN(c2cc(C)nc(-c3ccccc3)n2)CC1 | -40.7
CC(C)[C@H](NC(=O)NC1CCCc2ccccc21)C(=O)O (stereo partly shown) | -68.2
CCc1cc2c3c(c1)C(C)CC(C)(C)N3C(=O)C2=O (stereo not shown) | -15.6
COc1ccc2nc(Sc3c([N+](=O)[O-])nc(C)n3Cc3ccccc3)[nH]c2c1 | -12.7
C/C=C(\C)C(=O)NCCN1C2=NC[C@H](C(C)C)N2C[C@H]1Cc1ccc(O)cc1 | 23.1
CCOC(=O)Cc1csc(NC(=O)COc2ccc3c(c2)CCC3)n1 | -1.14
CON(C)c1nc(Oc2ccc(=O)[nH]n2)nc(N(C)C)n1 | -9.3
CCC1(CC)NC(=O)N(CC(=O)OC(C)C(=O)Nc2ccc(NC(C)=O)cc2)C1=O (stereo not shown) | 3.1
Cc1cccc(-c2nn(-c3ccccc3)cc2C(=O)NCC(c2cccs2)N2CCOCC2)c1 (stereo not shown) | -4.33
COc1ccc(C(=O)NCc2ccc(N3CCN(C(=O)OC(C)(C)C)CC3)cc2)cc1 | -12.7
Cc1ccc(SC[C@H](Cc2ccccc2)N2CC[C@@H](C)CCC2=O)cc1 | -28.7
Cc1cc(C)nc(SCCc2ccncc2)n1.Cl | 9.82
CC/C(=N\NC(=O)Nc1ccccc1)c1c(O)n(Cc2ccccc2)c(=O)[nH]c1=O | 3.1
O=C(CN1CCN(c2ccc(Cl)cc2)CC1)Nc1cccc(F)c1 | -3.54
COc1cccc(CNC(=O)CCNS(=O)(=O)c2ccc(Br)s2)c1 | -10.2
O=C(NCC1CCN(Cc2ccccc2Cl)CC1)Nc1cccc(Cl)c1 | -72
Cn1c2ccccc2c2c(C(=O)NCc3ccco3)cn(C3CCCCC3)c(=O)c21 | -33.4
CCC(CC)C(=O)c1c[nH]c(C(=O)NCc2cccnc2)c1 | 18.6
CC(=O)c1ccc(Sc2nnc(C)s2)c([N+](=O)[O-])c1 | 1.07
CCN(CC)S(=O)(=O)c1ccc2c(c1)nc(SC(C)C(N)=O)n2-c1ccc(OC)cc1 (stereo not shown) | -51.7
CCN(CC)CCOc1nnc(-c2ccc(OC)cc2)c2ccccc12 | -65
C=CCn1c(Cc2ccccc2)nc2c(cnn2-c2ccccc2)c1=O | -34.8

SMILES | hERG current change (%, negative = inhibition) at 10uM [%]
COC(=O)c1sccc1S(=O)(=O)N1CCCC(N(C)CCc2ccccn2)C1 (stereo not shown) | -22.7
O=C(c1ccco1)N1CCN(C(=O)c2cc(Cl)nc3ccccc23)CC1 | -35.2
Cc1cccc2[nH]c3c(N4CCN(C(=O)c5ccco5)CC4)ncnc3c12 | -27
Clc1cccc(CSc2nnc(-c3cccnc3)n2Cc2ccco2)c1 | -74.3
O=C(CSc1nnc(-c2cccnc2)o1)Nc1cccc(F)c1 | -1.97
Cc1cc(C(=O)COC(=O)C2CCN(C(=O)c3ccc(Cl)cc3)CC2)c(C)n1CC1CCCO1 (stereo not shown) | -15.2
CCN1CCN(C2=NC(=O)/C(=C/c3ccc(C)o3)S2)CC1 | -20.9
CCNc1nc(NCC)n2c(SCc3ccc(F)cc3)nnc2n1 | -20.1
CCc1ccc2nc(N(CCN(C)C)C(=O)c3ccc4ncsc4c3)sc2c1.Cl | -60.6
CC1(C)CC(=O)N(CC(=O)O)c2ccccc2S1(=O)=O | 3.52
CCCc1cc2c(cc1NS(=O)(=O)c1ccc(CCNC(C)=O)cc1)OCO2 | -63
CCOC(=O)Cn1c(=N)n(CCOc2ccc(F)cc2)c2ccccc21.Cl | -65.8
O=C(c1ccc(Br)s1)N1CCN(c2ncccn2)CC1 | -20.3
CC(C)c1ccc(NC(=O)N2CCCC2C(=O)Nc2ccc(-n3cnnn3)cc2)cc1 (stereo not shown) | -61.8
Cc1ccc(-n2nnnc2SCC(=O)Nc2cccc(NC(=O)c3ccco3)c2)cc1C | -6.49
CCN(CC)CC(=O)Nc1ccc(Oc2ccc(NC(=O)CN(CC)CC)cc2)cc1 | 17.1
COc1ccc(/C=C(\NC(=O)c2ccc(C)cc2)C(=O)N2CCCCC2)cc1 | -55.2
COc1ccc(NC(=O)Cn2cc(C#N)c3ccccc32)cc1 | 15.3
COC(=O)C1=C(C)N(CCc2ccccc2)C(=O)/C1=C\c1ccco1 | -4.19
Cc1cccn2cc(CNc3ccccc3)nc12 | -4.15
